# Rac1 act GTP bind – modulators of GTP binding to human Rac1 activated mutant; P63000; GST-Rac1 activated beads, fluorescent GTP binding, flow cytometry; actives lie on both sides; 100% means binding = to untreated wells; percent activity (GTP binding), % at 10 µM; 0.11% of 190,000 active;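 active means GTP binding at least 20 percentage points away from the 100% baseline, in either direction, so actives lie on both sides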
# Rab7 wt GTP bind – alters GTP binding to wildtype dog Rab7 | 0.055% of 190,000 active | GTP binding activity (percent of control), % at 10 µM | GST-Rab7 beads, fluorescent GTP binding, flow cytometry; actives lie on both sides; untreated = 100%, excess cold GTP = 0% | AID 758;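 active means fluorescent GTP binding to Rab7 beads changed by at least 20 points from the 100% baseline, either direction, mostly lower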;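 further: median green fluorescence of bound Bodipy-FL-GTP per Rab7 bead population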
# HRas wt GTP bind – modulators of GTP binding to human HRas wildtype. GTP binding activity, % at 10 µM. P01112. 0.14% of 190,000 active. AID 759. GST-Ras wt beads, Bodipy-FL-GTP binding, flow cytometry; actives lie on both sides;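 active means GTP binding activity at least 20% away from the 100% baseline, either lowered as inhibitor or raised as activator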;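 further: 0% = unlabeled GTP competition control and 100% = no-compound control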
# Target sequence (P01112 whole entry, looked up): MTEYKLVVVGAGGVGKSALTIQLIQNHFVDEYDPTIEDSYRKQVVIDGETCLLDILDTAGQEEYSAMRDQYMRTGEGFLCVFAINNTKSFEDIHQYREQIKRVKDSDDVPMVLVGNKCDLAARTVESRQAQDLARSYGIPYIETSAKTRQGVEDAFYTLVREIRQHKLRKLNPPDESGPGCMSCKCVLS
# Cdc42 wt – human Cdc42 wildtype GTP binding change, either direction | P60953 | GST-Cdc42 beads, Bodipy-GTP binding, flow cytometry; actives lie on both sides | percent activity (GTP binding), % at 10 µM | 0.2% of 190,000 active | AID 761;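 active means percent activity GTP binding at least 20 points away from the 100% baseline, either down as inhibitor or up as activator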;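 further: median bead fluorescence of bound Bodipy-FL-GTP at 100 nM; 0% = excess unlabeled GTP control and 100% = no compound control; below 100% means less GTP binding so inhibitor and above means activator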
# Target sequence (P60953 whole entry, looked up): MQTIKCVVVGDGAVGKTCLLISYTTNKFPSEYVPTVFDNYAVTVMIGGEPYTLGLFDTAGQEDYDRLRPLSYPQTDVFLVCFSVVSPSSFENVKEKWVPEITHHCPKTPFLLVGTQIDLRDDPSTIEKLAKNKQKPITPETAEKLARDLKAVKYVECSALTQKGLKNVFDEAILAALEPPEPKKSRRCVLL
# Rab2A wt mod – changes GTP binding to wildtype dog Rab2A, up or down. P61105. GST-Rab2 wt beads, Bodipy-GTP binding, flow cytometry. GTP binding activity, % at 10 µM. 0.19% of 190,000 active. AID 760;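 active means GTP binding activity at least 20 points away from 100%, either lowered or raised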;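 further: 0% = beads with excess unlabeled GTP and 100% = no-compound control corrected for plate trend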
# Rac1 wt modul – human Rac1 wildtype GTP binding, inhibitors and activators; AID 757; 0.27% of 190,000 active; P63000; GTP binding activity (% of control), % at 10 µM; GST-Rac1 beads, fluorescent GTP binding, flow cytometry; actives lie on both sides; 0 = cold GTP competed, 100 = untreated;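 active means GTP binding activity at least 20 points away from the 100% control level, either lower or higher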
# The depositor's hits bear a star; ? = inconclusive; . = no result given; [ ] = dose if it differs, or a comment. Shown are actives, neighbours in structure and some others; about 0.4% of the full set was active somewhere.
SMILES,Rac1 act GTP bind,Rab7 wt GTP bind,HRas wt GTP bind,Cdc42 wt,Rab2A wt mod,Rac1 wt modul
N#CC(C#N)=C(Nc1ccc(F)cc1)SCc1cccc(Br)c1,104.0,101.0,101.0,127.0*[activator],109.0,134.0*[activator]
Cc1ccccc1NC(=O)c1cc2c(C)nc3ccccc3c2o1,90.0,92.0,90.0,88.0,88.0,84.0
N#Cc1ccc2ccn(CC(=O)N3CCCc4ccccc43)c2c1,106.0,110.0,109.0,109.0,109.0,129.0*[activator]
COc1ccc(N=C2NC(=O)/C(=C/c3ccc(O)c(OC)c3)S2)cc1,95.0,100.0,92.0,96.0,93.0,90.0
O=C(Nc1cccc(Cl)c1)Nc1ccnc(-c2cccnc2)n1,85.0,93.0,67.0*,64.0*,67.0*,77.0*
CCOC(=O)C1=NN(C(=O)c2ccc(OC)cc2)C(O)(c2ccc(Cl)cc2)C1 (stereo not drawn),98.0,95.0,98.0,100.0,96.0,99.0
COc1c(C)cccc1C(=O)NC(=S)Nc1ccc2c(c1)Cc1ccccc1-2,74.0*,83.0,83.0,77.0*,75.0*,77.0*
O=C(CSCc1ccc(Cl)cc1)Nc1ccc2c(c1)OCCO2,97.0,95.0,98.0,98.0,96.0,95.0
O=C(CN1C(=O)C2C3c4ccccc4C(c4ccccc43)C2C1=O)Nc1cccc(C(=O)O)c1 (stereo not drawn),155.0*[activator],145.0*[activator],124.0*[activator],125.0*[activator],127.0*[activator],130.0*[activator]
N#CCC(=O)Nc1ccc(C(=O)NCC(c2ccco2)N2CCCCC2)cc1 (stereo not drawn),98.0,107.0,105.0,107.0,106.0,104.0
Cc1ccc(C)c(NC(=O)C2CCCN2C(=O)NC2CCCCC2)c1 (stereo not drawn),98.0,101.0,98.0,100.0,97.0,99.0
O=C(CCS(=O)(=O)c1ccccc1)Nc1ccccc1-c1nc2ccccc2s1,98.0,101.0,99.0,99.0,99.0,103.0
COc1ccc(S(=O)(=O)N2CCCCC2)cc1NC(=O)c1ccc([N+](=O)[O-])o1,87.0,97.0,86.0,82.0,84.0,74.0*
CCc1ccc(NC(=O)c2cc3c(C)nc4ccccc4c3o2)cc1,89.0,91.0,87.0,85.0,85.0,75.0*
COc1ccc(CCNC(=O)C(=O)N/N=C/c2cccs2)cc1OC,92.0,97.0,95.0,96.0,100.0,99.0
COc1ccc(S(=O)(=O)NCC2CCCN(Cc3ccccc3C)C2)cc1 (stereo not drawn),96.0,103.0,99.0,98.0,100.0,102.0
CN1CCN(c2ccccc2NC(=O)c2ccc(-c3cccc([N+](=O)[O-])c3)o2)CC1,107.0,106.0,107.0,108.0,106.0,123.0*[activator]
COC(=O)c1ccc(/C=N/Nc2nc(-c3ccc(Cl)cc3Cl)cs2)cc1,119.0,124.0*[activator],121.0*[activator],127.0*[activator],123.0*[activator],130.0*[activator]
Cc1ccc(NC(=O)C2=C(c3ccccc3)S(=O)(=O)CCS2(=O)=O)cc1,82.0,94.0,86.0,78.0*,84.0,83.0
NC(=S)N=Nc1c(O)[nH]c2ccc(F)cc12,89.0,85.0,76.0*,84.0,74.0*,76.0*
CCOc1cc(/C=C(/C#N)c2nc3ccccc3[nH]2)ccc1OCc1ccc(C(=O)O)o1,86.0,92.0,76.0*,77.0*,74.0*,85.0
COC(=O)c1ncn(C2OC(COC(C)=O)C(OC(C)=O)C2OC(C)=O)n1 (stereo not drawn),100.0,101.0,102.0,98.0,98.0,104.0
Cc1ccccc1NC(=O)CN1C(=O)S/C(=C\c2ccc(-c3cc(C(=O)O)ccc3C)o2)C1=O,83.0,91.0,86.0,79.0*,85.0,87.0
O=C(COc1ccccc1/C=C\c1[nH]c(=O)[nH]c(=O)c1[N+](=O)[O-])Nc1ccccc1,77.0*,95.0,79.0*,73.0*,77.0*,79.0*
Cc1ccc(S(=O)(=O)/N=S(/C)c2ccccc2)cc1 (stereo not drawn),102.0,104.0,103.0,105.0,103.0,107.0
SMILES,Rac1 act GTP bind,Rab7 wt GTP bind,HRas wt GTP bind,Cdc42 wt,Rab2A wt mod,Rac1 wt modul
Cc1ccc(S(=O)(=O)N2CCC(NC(=O)c3ccccc3)CC2)cc1,97.0,100.0,97.0,96.0,96.0,98.0
NS(=O)(=O)c1ccc(-c2ccc(/C=C3\C(=O)Nc4cc(Cl)ccc43)o2)cc1,87.0,94.0,76.0*,73.0*,76.0*,68.0*
O=c1c2cc(NC(=S)N3CCCCCC3)ccc2nc2n1CCCCC2,96.0,93.0,94.0,93.0,96.0,94.0
CC1=CC(=O)C=C(C)C1=NOc1ccccc1[N+](=O)[O-],95.0,95.0,97.0,99.0,95.0,98.0
O=c1c2ccc([N+](=O)[O-])cc2ncn1CCOc1ccccc1,87.0,95.0,81.0,84.0,79.0*,76.0*
O=C1c2ccccc2C(=O)N1CCCCN(C(=O)c1cc2ccccc2oc1=O)c1ccc(Cl)cc1,53.0*,29.0*,51.0*,43.0*,46.0*,50.0*
Cc1ncc(CC(=O)n2cc(C(=O)c3cc(F)ccc3O)cn2)s1,98.0,97.0,98.0,97.0,97.0,99.0
Cc1c(C(O)CN2CCN(Cc3ccc4c(c3)OCO4)CC2)c2ccccc2n1C (stereo not drawn),99.0,99.0,100.0,100.0,99.0,103.0
C=CCN1C(=O)/C(=C/C=C2/N(CC)c3ccc(S(=O)(=O)N(C)C)cc3N2CC)SC1=S,84.0,96.0,79.0*,83.0,86.0,81.0
CCOC(=O)c1c2c3c(cccc3[nH]c1=O)C(=O)c1ccccc1-2,80.0,84.0,66.0*,63.0*,65.0*,76.0*
O=C(O)c1ccccc1C(=O)OCc1ccccc1,?,?,136.0*[activator],115.0,134.0*[activator],160.0*[activator]
CCOCCCNC(=O)CN1C(=O)/C(=C/c2ccccc2)Sc2ccccc21,98.0,96.0,96.0,96.0,96.0,97.0
Cc1[nH]n2c(=O)c3c(nc2c1-c1ccc(F)cc1)CCCC3,88.0,92.0,87.0,87.0,87.0,81.0
CCOC(=O)c1c2c3c(c(Cl)ccc3[nH]c1=O)C(=O)c1ccccc1-2,65.0*,88.0,44.0*,41.0*,44.0*,45.0*
Cc1cccc(Cc2c(C)nc3nc(SCC(=O)O)nn3c2C)c1,68.0*,89.0,78.0*,66.0*,74.0*,72.0*
CN(C)c1ccc(N/C(N)=N/c2nc(C(F)(F)F)cc(C(F)(F)F)n2)cc1,95.0,95.0,96.0,94.0,93.0,96.0
COC(=O)C1=C(C)N(C2CCCCC2)C(=O)/C1=C\c1cccs1,92.0,106.0,95.0,93.0,100.0,97.0
O=C(O)CC/C(=C\c1ccc(N2CCOCC2)c([N+](=O)[O-])c1)c1nc2ccccc2s1,72.0*,80.0,77.0*,71.0*,74.0*,82.0
c1ccc(CN2CCN(CCOCCOc3cccc4ccccc34)CC2)cc1,80.0,87.0,83.0,80.0,78.0*,88.0

# High-throughput results deposited in PubChem BioAssay by NMMLSC.
